Data taken from article PMC5540273 (PLoS ONE, 2017).

Columns and labels:
[1] = tested on: T1, p38-alpha
T1 construct: gene MAPK14

[2] = tested on: AAK1; settings: concentration: 1 μM, replicates: in singlicate; n = 1
[3] = tested on: ABL1-nonphosphorylated; settings: concentration: 1 μM, replicates: in singlicate; n = 1
[4] = tested on: ABL1-phosphorylated; settings: concentration: 1 μM, replicates: in singlicate; n = 1
[5] = tested on: ABL2; settings: concentration: 1 μM, replicates: in singlicate; n = 1
[6] = tested on: ACVR1B; settings: concentration: 1 μM, replicates: in singlicate; n = 1
[7] = tested on: T2, YSK4
T2 construct: gene MAP3K19

[8] = tested on: T3, p38-beta
T3 construct: gene MAPK11

[9] = tested on: ZAK
[10] = tested on: T4, YANK2
T4 construct: gene STK32B
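For %Inh in this document: KINOMEscan kinase panel screen.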
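For Kd in this document: kd values determined as follow-up on hits from a single-replicate KINOMEscan panel screen.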

Row | Structure (SMILES) | Kd [1] [nM] | %Inh [2] [%] | %Inh [3] [%] | %Inh [4] [%] | %Inh [5] [%] | %Inh [6] [%] | Kd [7] [nM] | Kd [8] [nM] | Kd [9] [nM] | Kd [10] [nM]
1 | Fc1ccc(-c2nn3cccc(F)c3c2-c2ccncc2)cc1 [GW475620] | 140 | 13 | 0 | 0 | 2 | 23 | – | – | – | –
2 | Cc1ccc(NC(=O)Nc2ccccc2F)cc1-c1ccc(C(=O)Nc2ccncc2)cc1 [GSK1398477] | – | 28 | 7 | 0 | 31 | 3 | 1500 | – | – | –
3 | FC(F)(F)c1ccccc1-c1cc(-c2c[nH]nc2-c2ccccn2)ccn1 [GW679396] | 310 | 21 | 0 | 0 | 1 | 0 | – | – | – | –
4 | COc1ccc(Nc2nccc(N3CCC(NC(=O)c4cc5ccccc5s4)C3)n2)cc1 (stereo not shown) [GSK1379738] | – | 73 | 0 | 0 | 1 | 0 | – | – | – | –
5 | Fc1ccc(-c2nc[nH]c2-c2ccncc2)cc1 [SB-217360] | 67 | 0 | 4 | 33 | 0 | 13 | – | – | – | –
6 | c1ccc(-c2ccnc3[nH]ccc23)cc1 [SB-693578] | – | 68 | 0 | 4 | 16 | 0 | 470 | – | – | –
7 | CCn1c(-c2c(N)noc2C)nc2cnccc21 [SB-737856] | – | 0 | 0 | 13 | 13 | 0 | – | – | – | –
8 | CC(C)c1ccc(O)cc1Nc1ccnc2ccc(C(F)(F)F)cc12 [GW482059] | – | 0 | 0 | 0 | 3 | 0 | – | – | – | –
9 | COC(=O)c1cccc(NC(=O)NC2CCN(c3ccnc(Nc4ccc(OC)cc4)n3)C2)c1 (stereo not shown) [GSK1379746] | – | 18 | 0 | 0 | 13 | 0 | – | – | – | –
10 | O=C(Nc1n[nH]c2cc(-c3ccsc3)ccc12)C1CC1 [SB-732932] | – | 56 | 47 | 11 | 18 | 21 | 120 | – | – | –
11 | COc1cccc(C2=C(Nc3cc(Cl)c(O)c(Cl)c3)C(=O)NC2=O)c1 [SB-390767] | – | 0 | 0 | 4 | 19 | 0 | – | – | – | –
12 | Cc1c(Cn2c3ccccc3n3c(=O)cc(N4CCOCC4)nc23)cccc1C(F)(F)F [GSK2306394] | – | 0 | 0 | 0 | 11 | 0 | – | – | – | –
13 | COc1ccc(CSc2nnc(-c3ccc4nccn4c3)o2)cc1C(F)(F)F | – | 16 | 28 | 13 | 21 | 23 | 22 | – | – | –
14 | CNCc1ccc2nc(NC(=O)c3ccc(C(C)(C)C)cc3)cn2c1 | > 10000 | 0 | 13 | 12 | 1 | 0 | – | – | – | –
15 | Nc1nccc(-c2c(-c3ccc(F)cc3)ncn2C2CCN(Cc3ccccc3)CC2)n1 [SB-219980] | 46 | 0 | 0 | 0 | 0 | 0 | – | – | – | –
16 | Cc1cnc(N)c(/C=C/c2cncc(C(=O)NCCc3ccc(Cl)cc3Cl)c2)c1.Cl [GSK190937] | – | 19 | 39 | 0 | 11 | 0 | – | – | – | –
17 | Cc1ccc(NC(=O)Nc2ccc(Cl)c(C(F)(F)F)c2)cc1-c1ccc(C(=O)Nc2ccncc2)cc1 [GSK1398470] | 310 | 3 | 1 | 0 | 34 | 5 | – | 90 | – | –
18 | Cc1cccc2c(-c3ccncn3)c(-c3ccc(F)cc3)nn12 [GW515532] | 1300 | 0 | 0 | 0 | 2 | 2 | – | – | – | –
19 | COc1cccc(CNC(=O)NC2CCN(c3ccnc(Nc4ccc(F)cc4)n3)C2)c1 (stereo not shown) [GSK1379723] | – | 6 | 0 | 1 | 8 | 0 | – | – | > 10000 | –
20 | O=C(Nc1n[nH]c2nc(-c3cccs3)c(Br)cc12)C1CC1 [SB-735297] | – | 10 | 52 | 30 | 0 | 0 | 200 | – | – | –
21 | COC(=O)C(Cc1ccccc1)NC(=O)NC1CCN(c2ccnc(Nc3ccc(F)cc3)n2)C1 (stereo not shown) [GSK1379714] | – | 0 | 0 | 0 | 0 | 0 | 1400 | – | – | –
22 | CN1c2ccc(-c3ccc(C(N)=O)cc3)cc2-c2[nH]ncc2S1(=O)=O | – | 39 | 36 | 9 | 0 | 3 | – | – | – | –

Row | Structure (SMILES) | Kd [1] [nM] | %Inh [2] [%] | %Inh [3] [%] | %Inh [4] [%] | %Inh [5] [%] | %Inh [6] [%] | Kd [7] [nM] | Kd [8] [nM] | Kd [9] [nM] | Kd [10] [nM]
23 | COc1nccc(-c2c(-c3ccc(F)cc3)ncn2CCCN2CCOCC2)n1 [SB-282852] | 160 | 0 | 55 | 41 | 49 | 0 | – | – | – | –
24 | O=c1cc(N2CCOCC2)nc2n(Cc3ccccc3F)ccn12 [GSK2297428] | – | 5 | 0 | 0 | 8 | 0 | – | – | – | –
25 | Fc1ccc(-c2nc3n(c2-c2ccncc2)CCS3)cc1 [GI98581] | 130 | 1 | 0 | 0 | 9 | 15 | – | – | – | –
26 | Cc1ccc(NC(=O)Nc2ccccc2)cc1-c1ccc(C(=O)Nc2ccncc2)cc1 [GSK1398471] | – | 8 | 0 | 0 | 16 | 0 | 71 | – | – | –
27 | Cc1ccc(NC(=O)Nc2ccc(Cl)cc2)cc1-c1ccc(C(=O)Nc2ccncc2)cc1 [GSK1398472] | – | 0 | 2 | 5 | 28 | 0 | – | – | – | –
28 | O=C(Nc1n[nH]c2nc(-c3ccco3)c(Br)cc12)C1CCN(Cc2ccccc2)C1.O=C(O)[C@H](O)[C@@H](O)C(=O)O (stereo not shown) [SB-742034] | – | 29 | 33 | 23 | 4 | 20 | – | – | – | –
29 | Cc1ccccc1-c1cc(-c2c[nH]nc2-c2ccccn2)ccn1 [GW680061] | 130 | 0 | 0 | 0 | 17 | 0 | – | – | – | –
30 | CNc1nc(-c2ccc3c(N)n[nH]c3c2)cc(N2C[C@@H](C(=O)Nc3ccccc3)CC[C@H]2C)n1 [GSK2298859] | – | 12 | 1 | 0 | 2 | 0 | – | – | – | 220
31 | Nc1cccc(-c2ccc3c(N)n[nH]c3c2)n1 [GSK2192730] | – | 56 | 10 | 0 | 0 | 0 | 130 | – | – | –
32 | CNc1nc(-c2ccc3c(N)n[nH]c3c2)cc(N2C[C@@H](C(=O)NC3CCCCC3)OC[C@H]2C)n1 [GSK2375584] | – | 40 | 6 | 0 | 3 | 0 | – | – | – | –
33 | CS(=O)(=O)CCNCc1nc(-c2ccc3ncnc(Nc4ccc(OCc5ccccc5)c(Cl)c4)c3c2)cs1.Cl [GW582764] | – | 0 | 0 | 0 | 21 | 0 | – | – | – | –
34 | Cn1cncc1C(=O)NC1CCN(c2ccnc(Nc3ccc(F)cc3)n2)C1 (stereo not shown) [GSK1379717] | – | 31 | 0 | 4 | 0 | 0 | – | – | > 10000 | –
35 | CNC(=O)c1ccc(C)c(-n2c(C)cc(OCc3ccc(F)cc3F)c(Br)c2=O)c1 | – | 0 | 0 | 0 | 0 | 7 | – | 120 | – | –
36 | O=C(Nc1n[nH]c2nc(-c3cccs3)c(Br)cc12)C1CCCC1 [SB-743341] | – | 0 | 48 | 19 | 5 | 17 | – | – | – | –
37 | Cc1ccccc1Cn1ccn2c(=O)cc(N3CCOCC3)nc12 [GSK2269905] | – | 24 | 0 | 0 | 11 | 0 | – | – | – | –
38 | NS(=O)(=O)c1cccc(N/C=C2\C(=O)Nc3ccc(S(=O)(=O)Cc4c(Cl)cccc4Cl)cc32)c1 [GSK398099] | – | 31 | 0 | 0 | 14 | 0 | – | – | – | –
39 | CC(=O)c1cccc(NC(=O)NC2CCN(c3ccnc(Nc4ccc(F)cc4)n3)C2)c1 (stereo not shown) [GSK1379710] | – | 16 | 0 | 0 | 0 | 0 | – | – | – | –
40 | CS(=O)(=O)Cc1ccc(Nc2nccc(-c3c(-c4cccc(NC(=O)C5CCCCC5)c4)nn4ncccc34)n2)cc1 [GSK350559] | – | 0 | 8 | 15 | 5 | 0 | – | – | – | –
41 | Cn1cnc2c(N)ncnc21 [SKF-97623] | – | 0 | 21 | 0 | 2 | 0 | – | – | – | –
42 | COc1cc2ncnc(Nc3cccc(Br)c3)c2cc1OC.Cl [GI230329] | – | 13 | – | – | 18 | 0 | – | – | – | –
43 | O=C1NC(=O)C(c2ccc(Cl)cc2)=C1Nc1cccc(Cl)c1 [SB-317651] | – | 0 | 47 | 0 | 0 | 0 | – | – | – | –
44 | COC(=O)c1cccc(NC(=O)NC2CCN(c3ccnc(Nc4ccc(F)cc4)n3)C2)c1 (stereo not shown) [GSK1379725] | – | 0 | 0 | 0 | 5 | 0 | – | – | – | –
